Eight molecules from the supplement of paper PMC10105736 can be followed below.

Common to all, as to assay: MAPPIT interaction score (arbitrary units); higher = stronger binary interaction signal, active = hit call of the paper
One assay has as its target CG12253. The note with it: MAPPIT configuration: N-C; pair source set: screen_3.
The next assay deals with Hsp70Aa. The note with it: MAPPIT configuration: N-N; pair source set: Lit-BS-16.
A further assay concerns the target CG11961. The conditions noted are these: MAPPIT configuration: N-N; pair source set: Lit-BS-16.
A further assay concerns the target CG12607. The conditions noted are these: MAPPIT configuration: N-N; pair source set: Lit-BS-16.
The target in the next assay is noc. The conditions noted are these: MAPPIT configuration: N-N; pair source set: Curagen_high_conf.
Another assay deals with CG12155. The conditions noted are these: MAPPIT configuration: N-N; pair source set: Lit-BS-16.
In another assay the target is Ravus. The note with it: MAPPIT configuration: N-N; pair source set: screen_1.
The next assay has as its target CG12307. The conditions noted are these: MAPPIT configuration: N-C; pair source set: screen_3.
For a further assay, the target named is CG30324. The note with it: MAPPIT configuration: N-C; pair source set: screen_3.
Another assay concerns the target en. The conditions noted are these: MAPPIT configuration: N-C; pair source set: screen_4.
Another assay has as its target CG12268. The note with it: MAPPIT configuration: N-N; pair source set: DPIM.
In a further assay the target is mub. The note with it: MAPPIT configuration: N-N; pair source set: DPIM.
In the next assay the target is CG5151. The note with it: MAPPIT configuration: N-N; pair source set: Curagen_high_conf.
In another assay the target is Npl4. The note with it: MAPPIT configuration: N-N; pair source set: Finley_Y2H.
Another assay has as its target PAN3. The note with it: MAPPIT configuration: N-N; pair source set: Finley_Y2H.
A further assay deals with Sxl. The conditions noted are these: MAPPIT configuration: N-N; pair source set: Finley_Y2H.
The next assay has as its target mxt. The conditions noted are these: MAPPIT configuration: N-N; pair source set: screen_1.
In a further assay the target is CG12112. The conditions noted are these: MAPPIT configuration: N-N; pair source set: RRS.
For the next assay, the target named is CG11983. The conditions noted are these: MAPPIT configuration: N-N; pair source set: screen_1.
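Further: HEK293T cells with Epo stimulation, STAT-responsive firefly luciferase reporter, fold induction versus unstimulated cells divided by the larger fold induction of two negative controls lacking either bait or prey.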

B1: Sry-alpha (protein)
chain: MEQLLAQLHTCSELIAEGYSSTGNIGWLNEFCATFLDFASDLKARLPEVAPSGANLDVETIFLCLTQVVTCITHLERTISMEAPHMTRQHFLDRLDWCLRRLLVSLTQLEGNVTPVKNLEDHSFVELMDLALDHLDDYMEKLAQQRNNSLHILEESFTEDTYQLASIVNHIVRHALAFANVAIHSDKKALTALCETLLAECATFHEEAGEPNSGHRKLEALSLERALYALESFLNEALLHLLFVSLIDLENASVEKLKDALQRDPAGAQELISAFDTNMDRIQQIGVLAIAFSQDIKTKTIVRSCLASLESLDACIVPALQLPESTSSAHHAEVLQEHFNQELLIFRNVIHEIIDSCSLINNYLDMLGERIHVQDKSHLKLIVQRGGVVVDHFRLPVNYSGLSEDGKRVHKDLILILRECQAVVNLDVPVDPKRIVKRLKILYSVLAKLRDLICRDNLEPDSSVASEAQVPSSATRTFVRSSRSFGKRHRSFVKQTGNCSVFGPQDSLAESGHSESDLISFQITEILRLD
With B1, the MAPPIT interaction score is 0.332 (inactive) in the assay with CG12253 and 3.5 (active) with Hsp70Aa.

B2: Sod3 (protein)
chain: MMQYLVVSLALCATICSAAQTRNMPIQAIAYLIGPVQSDNTQVKGNVTFTQNDCGQNVHVRVQLEGLKEGKHGFHIHEKGDLTNGCISMGAHYNPDKVDHGGPDHEVRHVGDLGNLEANSTGIIDVTYTDQVITLTGKLGIIGRGVVVHELEDDLGLGNHTDSKKTGNAGGRIACGVIGIK
B2: the figures for the MAPPIT interaction score with CG11961, with CG12607 and with noc were -0.0996 (inactive), 0.262 (inactive) and 0.249 (inactive), respectively.

B3: Arr1 (protein)
chain: MVVNFKVFKKCSPNNMITLYMNRRDFVDSVTQVEPIDGIIVLDDEYVRQNRKIFVQLVCNFRYGREDDEMIGLRFQKELTLVSQQVCPPQKQDIQLTKMQERLLKKLGSNAYPFVMQMPPSSPASVVLQQKASDESQPCGVQYFVKIFTGDSDCDRSHRRSTINLGIRKVQYAPTKQGIQPCTVVRKDFLLSPGELELEVTLDKQLYHHGEKISVNICVRNNSNKVVKKIKAMVQQGVDVVLFQNGQFRNTIAFMETSEGCPLNPGSSLQKVMYLVPTLVANCDRAGIAVEGDIKRKDTALASTTLIASQDARDAFGIIVSYAVKVKLFLGALGGELCAELPFILMHPKPSRKAQLEAEGSIEA
Turning to B3, the MAPPIT interaction score with CG12155 was 0.0379 (inactive); with Ravus, 0.0915 (inactive).

B4: osk (protein)
chain: MAAVTSEFPSKPISYTSTNTSAKTYYLKSVKKRVTTCFQQLRDKLQSSGSFRKSSSSCLNQIFVRSDFSACGERFRKIFKSARKTELPELWKVPLVAHELTSRQSSQQLQVVARLFSSTQISTKEITYNSNSNTSENNMTIIESNYISVREEYPDIDSEVRAILLSHAQNGITISSIKSEYRKLTGNPFPLHDNVTDFLLTIPNVTAECSESGKRIFNLKASLKNGHLLDMVLNQKERTSDYSSGAPSLENIPRAPPRYWKNPFKRRALSQLNTSPRTVPKITDEKTKDIATRPVSLHQMANEAAESNWCYQDNWKHLNNFYQQASVNAPKMPVPINIYSPDAPEEPINLAPPGHQPSCRTQSQKTEPTENRHLGIFVHPFNGMNIMKRRHEMTPTPTILTSGTYNDSLLTINSDYDAYLLDFPLMGDDFMLYLARMELKCRFRRHERVLQSGLCVSGLTINGARNRLKRVQLPEGTQIIVNIGSVDIMRGKPLVQIEHDFRLLIKEMHNMRLVPILTNLAPLGNYCHDKVLCDKIYRFNKFIRSECCHLKVIDIHSCLINERGVVRFDCFQASPRQVTGSKEPYLFWNKIGRQRVLQVIETSLEY
As to B4, the MAPPIT interaction score was 2.35 (inactive) in the assay with CG12307, 0.362 (inactive) with CG30324 and 0.844 (inactive) with en.

B5: mRpL52 (protein)
chain: MLKITKICLASSATSTAQRSIALTAPRAIDQKWRAAKGLPENPNAFGPLTNLPDYTYLDGRPTPLGANQKRRLIKQQEIATRIVELSGELEFAKQRHERLKANAESEKQRLIRSKLKPKGHFLLKK
As for B5, the results for the MAPPIT interaction score with CG12268 and with mub were -0.169 (inactive) and 0.103 (inactive), respectively.

B6: CycG (protein)
chain: MSVPVRYSSAAAEYAAEVDCELESTLQQQQQLHLQQQYEQYQHYQYQREQDIAYYCQLQAARQQEQLMQQRTSMSSSVMPGLALPQDHQDHPAALLNGPHNNNIGLAMDAHSINAILVDDEQPSTSAQAAAAAAASAGGSAGAGSGSGLGGAIGGGKLANGINRNAEMPTDWMRIADEGRYGTPGAAGLEYQKYEQQQQLEDLAESEAGAVGGASNNNGESSSSLKKLEDQLHALTSDELYETLKEYDVLQDKFHTVLLLPKESRREVTAGGRDGSAYVLRCLKMWYELPSDVLFSAMSLVDRFLDRMAVKPKHMACMSVASFHLAIKQLDLKPIPAEDLVTISQCGCTAGDLERMAGVIANKLGVQMGHAPITSVSYLRIYYALFRNLAKEIGGDFFKFYQQLIKLEELENRLEILMCDVKTTVITPSTLALVLICLHLDFHIKESYTRGSPELKHVFEYILFLQQYMRIPDRVFTCGFSIVSGILSHYNGQNKAPYKQRLVWKLSSRTLRVLRPINRFSSDLPTIEEGIPNALDDGLRSRTESISSEEEEDWPTSPIIPIFEQC
Take B6: the MAPPIT interaction score with CG12307 is 0.375 (inactive); with CG5151, 0.112 (inactive); in the assay with Npl4, 3.83 (active); with PAN3 it was 0.781 (inactive); with Sxl it was 1.86 (inactive); in the assay with mxt, -0.277 (inactive).

B7: Edg78E (protein)
chain: MYKYLFCLALIGCACADNINKDAQIRSFQNDATDAEGNYQYAYETSNGIQIQEAGNANGARGAVAYVSPEGEHISLTYTADEEGYHPVGDHLPTPPPVPAYVLRALEYIRTHPPAPAQKEQQ
B7: the MAPPIT interaction score with CG12112 is 2.76 (active).

B8: Cdlc2 (protein)
chain: MSDRKAVIKNADMSEEMQQDAVDCATQALEKYNIEKDIAAFIKKEFDKKYNPTWHCIVGRNFGSYVTHETRHFIYFYLGQVAILLFKSG
Turning to B8, the MAPPIT interaction score with CG11983 is 4.18 (active).
